# Measured values taken from the supplement of paper PMC10338343.
# ± gives the standard deviation.
# Key:
# [1] = system: MILI (PIWIL2) piRISC loaded with piRNA #1 (26 nt); assay: pre-steady-state target cleavage rate (min^-1); guide: piRNA #1 5'p-UGAGGUAGUAGGUUGUAUAGUAUCCA; higher = faster piRNA-guided slicing of the target; conditions: auxiliary factor: 500 nM mouse GTSF1
# Summary of the method: (§1)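 Cleave-'n-Seq used a transcribed, DNA-blocked target RNA library at 0.1 nM and active affinity-purified piRISC with one synthetic guide at 1 nM, with or without 500 nM GTSF1 partner protein, in HEPES–potassium acetate buffer at 33 °C for 0–8 or 0–960 min. Uncleaved targets were sequenced and normalised to depth and to weakly complementary targets, and three trials were pooled with k3 capped at 0.0001 min^-1. The pre-steady-state cleavage rate was estimated by a burst-and-steady-state fit.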
# [2] = system: EfPiwi piRISC loaded with piRNA #1 (26 nt); assay: pre-steady-state target cleavage rate (min^-1); auxiliary factor: 500 nM Ephydatia muelleri Gtsf1; guide: piRNA #1 5'p-UGAGGUAGUAGGUUGUAUAGUAUCCA; MIWI and MILI are mouse PIWI proteins and EfPiwi is from a freshwater sponge; tags in brackets are library labels; higher = faster piRNA-guided slicing of the target
# Summary of the method: as §1
Sequence,pre-steady-state target cleavage rate [1],pre-steady-state target cleavage rate [2]
GGAGACCAUAGUAUACAACCUACUACCUGA,0.0652 ± 0.012,0.00396 ± 0.0018
GGAGACCAUUCUAUACAACGUACUACCUCA,0.0141 ± 0.0029,0.00402 ± 0.0025
GGAGAGGAUACUAUACAACCUACUACCCCA,0.119 ± 0.02,0.00713 ± 0.0022
GGAGACGAUACAAUACAACCUACAACCUCA,0.152 ± 0.018,0.00274 ± 0.0027
GGAGAGGAUACUUUACAACCUACUAGCUCA,0.0731 ± 0.013,0.00183 ± 0.0016
GGAGACGAUACUGAUACAACCUACUACCUCA,0.203 ± 0.018,0.00712 ± 0.0036
GGAGACCAUACCUAUACAACCUACUACCUCA,0.152 ± 0.034,0.0273 ± 0.011
GGAGAGCAUACUAUACAAGCUACUACCUCA,0.22 ± 0.015,0.00318 ± 0.0023
GGAGUGCAUACAAUACAACCUACUACCUCA,0.186 ± 0.013,0.0102 ± 0.0044
GGAGUGGAUACUAUACAUCCUACAACCUCA,0.165 ± 0.014,0.00378 ± 0.0019
GGAGACGAAAGUAUACAACCUACUACCUCA,0.108 ± 0.01,0.0104 ± 0.0056
GGAGACCAAACUAUACAACCUACUACCACA,0.118 ± 0.028,0.00528 ± 0.0044
GGAGAGGAUACUUUACAACCUACUUCCUCA,0.00524 ± 0.0027,0.00239 ± 0.0024
GGAGAGGUUACUAUACAACCUACUAGCUCA,0.00459 ± 0.0029,0.00306 ± 0.0015
GGAGAGGAGACUAUACAACCUACUACCUCA,0.25 ± 0.052,0.0151 ± 0.0058
GGAGUGGCAUACUAUACAACCUACUACCUCA,0.204 ± 0.015,0.101 ± 0.029
GGAGACCUUACUAUACAACCUACUACCUGA,0.117 ± 0.016,0.00415 ± 0.0019
GGAGACGAUACUCAUACAACCUACUACCUCA,0.198 ± 0.02,0.0151 ± 0.0063
GGAGACCAUACUCUACAACCUACUACCUCA,0.161 ± 0.018,0.00922 ± 0.0037
GGAGACGAUACUAUACAACCUAGUACCUCA,0.0648 ± 0.014,0.00506 ± 0.0014

Sequence,pre-steady-state target cleavage rate [1],pre-steady-state target cleavage rate [2]
GGAGAGGAUUCUAUACAACCUACUACCUCA,0.179 ± 0.011,0.0066 ± 0.0039
GGAGACGAUACAAUACAACCUUCUACCUCA,0.0137 ± 0.0038,0.00327 ± 0.0022
GGAGACGAUACUAUACAUCCUACUACCUCA,0.289 ± 0.024,0.00772 ± 0.0032
GGAGACGAUACUAUAGCAACCUACUACCUCA,0.162 ± 0.013,0.00432 ± 0.0027
GGAGACCUUACAUAUACAACCUACUACCUCA,0.0595 ± 0.012,0.00546 ± 0.0041
GGAGUGAUACUAUACAACCUACUACCUCA,0.174 ± 0.011,0.186 ± 0.069
GGAGACCUAACUAUACAACCUACAUCCUCA,0.0364 ± 0.013,0.00597 ± 0.0051
GGAGUGGAUACUUUACAACCUUCUACCUCA,0.0065 ± 0.0017,0.00301 ± 0.0026
GGAGACCUAUCUAUACAACCUACUACCUACA,0.0858 ± 0.015,0.00445 ± 0.0039
GGAGAGGAUACUUUACAACCAACUACCUCA,0.00433 ± 0.0019,0.00291 ± 0.0016
GGAGACCUAAGAAUACAACCUACUACCUCA,0.0112 ± 0.0044,0.00727 ± 0.0035
GGAGACGAUACUAUACAACCUACUAGCUCA,0.11 ± 0.019,0.00381 ± 0.0011
GGAGACCUAUCUAUACAACCUACUACGUCA,0.0507 ± 0.008,0.00352 ± 0.0031
GGAGUGGAUACUAUACAACCUACAUCCUCA,0.00356 ± 0.0016,0.00282 ± 0.0012
GGAGUGGAUACUAUACAACCCACUACCUCA,0.0174 ± 0.0024,0.00487 ± 0.0019
GGAGUGGAUACUAUACUUCCUACUACCUCA,0.202 ± 0.013,0.0195 ± 0.01
GGAGUGGAGUACUAUACAACCUACUACCUCA,0.153 ± 0.0099,0.0116 ± 0.0055
GGAGACCAUACUAUACAACCUACUACCAUCA,0.168 ± 0.027,0.0041 ± 0.0029
GGAGACGAUACUAUUCAACCUACUACCACA,0.161 ± 0.014,0.00322 ± 0.0017
GGAGACCAUACAAUACAACCUACUACCUCA,0.189 ± 0.023,0.0108 ± 0.0032

Sequence,pre-steady-state target cleavage rate [1],pre-steady-state target cleavage rate [2]
GGAGACCUUACUAUACAACAUACUACCUCA,0.0732 ± 0.0077,0.00974 ± 0.0063
GGAGUGGUUACUAUACAACCUACUACGUCA,0.0604 ± 0.011,0.00307 ± 0.0016
GGAGUGGAUAUUAUACAACCUACUACCUCA,0.178 ± 0.0094,0.00879 ± 0.0043
GGAGAGGAUACUUUACAACCUUCUACCUCA,0.00789 ± 0.002,0.0032 ± 0.0028
GGAGACCAUUCAAUACAACCUACUACCUCA,0.0561 ± 0.0083,0.0119 ± 0.0054
GGAGUGGAUACUAUACUACCUACUUCCUCA,0.0121 ± 0.0027,0.00222 ± 0.0021
GGAGACGAUUCUAAACAACCUACUACCUCA,0.168 ± 0.012,0.00926 ± 0.0045
GGAGUGGAAACUAUACAAGCUACUACCUCA,0.257 ± 0.021,0.00579 ± 0.0027
GGAGACGAUACUAUACAAGCUAGUACCUCA,0.105 ± 0.028,0.00387 ± 0.002
GGAGACGAUACUAUACAACCUACUACUCUCA,0.244 ± 0.019,0.00563 ± 0.0022
GGAGACGAAACUAUACUACCUACUACCUCA,0.132 ± 0.02,0.00498 ± 0.0023
GGAGUGGAUACUAUACAAGCUACUACCUGA,0.0875 ± 0.014,0.00454 ± 0.0019
GGAGUGGAUACUAUACAACCUACUACCGCA,0.0694 ± 0.0095,0.00573 ± 0.002
GGAGACGAUUGAAUACAACCUACUACCUCA,0.00898 ± 0.0022,0.00528 ± 0.0043
GGAGACGAUACUAUACAACCUACUACUUCA,0.162 ± 0.013,0.00983 ± 0.0039
GGAGACCUAAGUUUACAACCUACUACCUCA,0.0168 ± 0.0041,0.00645 ± 0.0046
GGAGAGGUUACUAUACAUCCUACUACCUCA,0.191 ± 0.016,0.00567 ± 0.0029
GGAGAGGAUACUAUACAUCCUACAACCUCA,0.125 ± 0.024,0.00339 ± 0.0022
GGAGAGGUAUCUAUACAACCUACUACCUCA,0.0739 ± 0.0068,0.0113 ± 0.0061
GGAGACCAUACUUUACAACCUAGUACCUCA,0.119 ± 0.025,0.00535 ± 0.0043
